# Test results published in PubChem BioAssay.
# Several values for one entry are separate records, joined by “and”; a condition that tells them apart may be missing. Equal entries are not always repeated. Activity calls are given as the source filed them. Rule as the data show it, unless noted: active = inhibition above about 80%; inactive = the rest.
# Experiments:
# [1] = growth inhibition, single agent or in combination, cell-based, chromothripsis tumors, cisplatin or BGB combos (AID 1671449); conditions: LFS_MB_P medulloblastoma cells;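 also: cells exposed for 96 hours; 0% = vehicle DMSO and 100% = killing by high DMSO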
# [2] = growth inhibition, single agent and combos, cell-based, chromothripsis tumors, cisplatin or BGB combos (AID 1671450); conditions: HDN33 neuroblastoma cells, stronger effect = higher value;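 also: cells exposed to compound for four days; 0% = vehicle DMSO and 100% = cell killing by high DMSO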
# [3] = growth inhibition, single agents and combos, ICB984, cell-based, cisplatin or BGB combos, synergistic combos for chromothripsis tumors (AID 1671451; call rule not given here;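 also: cells exposed for 96 hours before readout; 0% = vehicle DMSO and 100% = killing by high DMSO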); conditions: ICB984 medulloblastoma cells, drug combinations, stronger effect = higher value
# [4] = growth inhibition, single agents and combos, LFS_MB_1R, cell-based, cisplatin or BGB combos, synergistic combos for chromothripsis tumors (AID 1671452); conditions: LFS_MB_1R medulloblastoma cells, stronger effect = higher value;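 also: cells exposed for 96 hours before readout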
# [5] = growth inhibition, single agents and combos, HTB85, cell-based, BGB or cisplatin IC20 combos, synergistic combos for chromothripsis tumors (AID 1671453); conditions: HTB85 osteosarcoma cells, drug combinations, stronger effect = higher value;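 also: cells exposed for 96 hours before readout; 0% = vehicle DMSO and 100% = high DMSO killing control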
# [6] = growth inhibition, single agents and combos, CRL2098, cell-based, BGB or cisplatin IC20 combos, synergistic combos for chromothripsis tumors (AID 1671454); conditions: CRL2098 osteosarcoma cells, drug combinations, stronger effect = higher value;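 also: cells exposed for 96 h before readout; 0% = vehicle DMSO and 100% = killing by high DMSO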
# [7] = growth inhibition, single agents and combos, HD-MB03, cell-based, BGB or cisplatin IC20 combos, synergistic combos for chromothripsis tumors (AID 1671455; in the data active = inhibition above about 83%;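 also: 0% = vehicle DMSO and 100% = high DMSO as cytotoxic control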); conditions: HD-MB03 medulloblastoma cells, stronger effect = higher value
# [8] = growth inhibition, single agents and combos, UWB1.289, cell-based, BGB or cisplatin combos, synergistic combos for chromothripsis tumors (AID 1671456); conditions: UWB1.289 ovarian carcinoma cells, stronger effect = higher value;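 also: cells exposed to compound for four days; 0% = vehicle DMSO and 100% = killing by high DMSO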
# [9] = growth inhibition, single agents and combos, LFS_MB_2R, cell-based, cisplatin combos, synergistic combos for chromothripsis tumors (AID 1671457); conditions: LFS_MB_2R medulloblastoma cells, stronger effect = higher value;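 also: cells exposed to compound for four days before readout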
# [10] = growth inhibition, MDA-MB-436, cell-based, BGB or cisplatin combos, synergistic combos for chromothripsis tumors (AID 1671458; call rule not given here;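 also: cells exposed for 96 hours; 0% = vehicle DMSO and 100% = killing by high DMSO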); conditions: MDA-MB-436 breast carcinoma growth inhibition, drug combinations, stronger effect = higher value
# [11] = UWB1.289_BRCA1 ovarian cancer growth, cell-based, BGB or cisplatin combinations (AID 1671459); conditions: UWB1.289 BRCA1 ovarian carcinoma, drug combinations, stronger effect = higher value
# [12] = drug combination toxicity in non-malignant astrocytes – cell-based, BGB or cisplatin IC20 combos, cytotoxicity control for chromothriptic childhood tumor combination screen (AID 1671460); conditions: Human astrocytes, viability inhibition, drug combinations, at 0.5 µM, stronger effect = higher value;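 also: cells exposed to compounds for 96 hours before viability readout; 0% = vehicle and 100% = killing control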
# [13] = BT084 cell growth, single and combined drugs, ICGC_MB145, cisplatin and BGB IC40 combos (AID 1671461); conditions: BT084 medulloblastoma cells, drug combinations, stronger effect = higher value;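 also: cells exposed to drugs for 96 hours; 0% = vehicle DMSO and 100% = high DMSO full killing control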
# [14] = RCMB18 cell growth, single agent and combined, cisplatin and BGB IC40 combos (AID 1671462); conditions: RCMB18 medulloblastoma cells, stronger effect = higher value;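 also: cells exposed to compound for four days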
# [15] = CRL1545 cell growth, single agent and combined, cisplatin and BGB IC20 combos (AID 1671464); conditions: CRL1545 osteosarcoma cells, stronger effect = higher value;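 also: cells exposed to compound for 96 hours before readout; 0% = vehicle DMSO and 100% = high DMSO killing control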
# [16] = at 0.5 µM, stronger effect = higher value
# [17] = measured here: combination with BGB IC20, at 0.005 µM
# [18] = measured here: combination with BGB IC40, at 0.005 µM
# [19] = measured here: combination with BGB IC40, at 0.05 µM
# [20] = measured here: combination with cisplatin, at 0.5 µM, stronger effect = higher value
# [21] = measured here: combination with cisplatin, at 5 µM, stronger effect = higher value
# [22] = measured here: with BGB IC20 combination, at 0.5 µM
# [23] = measured here: with cisplatin IC20 combination, at 0.5 µM
# [24] = measured here: 5 uM single agent, at 5 µM
# [25] = measured here: combination with cisplatin, at 0.5 µM
# [26] = measured here: combination with cisplatin, at 5 µM
# [27] = measured here: with BGB IC20, at 0.5 µM
# [28] = measured here: with BGB IC20, at 5 µM
# [29] = measured here: with cisplatin IC20, at 0.5 µM
# [30] = measured here: with cisplatin IC20, at 5 µM
# [31] = measured here: combination with BGB at IC20, at 0.5 µM
# [32] = measured here: combination with cisplatin at IC20, at 0.5 µM
# [33] = measured here: combo with BGB at IC20, at 0.5 µM
# [34] = measured here: combo with cisplatin at IC20, at 0.5 µM
# [35] = measured here: inhibition with BGB combination, at 0.05 µM
# [36] = measured here: inhibition with cisplatin combination, at 0.05 µM
# [37] = measured here: BGB combination, at 0.5 µM
# [38] = measured here: BGB combination, at 5 µM
# [39] = measured here: cisplatin combination, at 0.5 µM
# [40] = measured here: cisplatin combination, at 5 µM
# [41] = BGB combination, concentration series, at 5 µM
# [42] = cisplatin combination, concentration series, at 5 µM
# [43] = measured here: combo with BGB IC20
# [44] = measured here: combo with cisplatin IC20
# [45] = cisplatin combination, at 0.5 µM
# [46] = measured here: BGB IC40 combination 0.05 uM, at 0.05 µM
# [47] = measured here: BGB IC40 combination, at 0.05 µM
structure (smiles),measurement,setting,value
Nc1cc(F)ccc1NC(=O)/C=C/c1cnn(C/C=C/c2ccccc2)c1,inhibition,[1]; [16],19.7% (inactive) and -29.8% (inactive)
same,inhibition,[1]; [17],-27.4% and -4.91%
same,inhibition,[1]; [18],89.6% and -23%
same,inhibition,[1]; [19],10.4% and 0.325%
same,inhibition,[1]; [20],-17.2% and -44.8%
same,inhibition,[1]; [21],-14.4% and -23.8%
same,inhibition,"[2]; BGB combo, at 5 µM",-55.4% and -3.94%
same,inhibition,[2]; at 0.5 µM,-46.1% (inactive) and -1.14% (inactive)
same,inhibition,"[2]; cisplatin combo, at 5 µM",-62.1% and 12.2%
same,inhibition,[2]; [22],-50.1% and 0.078%
same,inhibition,[2]; [23],-34.6% and -2.05%
same,inhibition,"[2]; single agent, at 5 µM",-50.8% and -2.21%
same,inhibition,"[3]; BGB IC20 combo, at 0.005 µM",-16.5% and -7.2%
same,inhibition,"[3]; BGB IC40 combo, at 0.005 µM",-16% and 5.39%
same,inhibition,"[3]; BGB IC40 combo, at 0.05 µM",-9.88% and 2.13%
same,inhibition,[3]; at 0.5 µM,-33.8% (inactive) and -9.71% (inactive)
same,inhibition,"[3]; cisplatin combo, at 0.05 µM",-15.5% and -1.74%
same,inhibition,"[3]; cisplatin combo, at 0.5 µM",-45.9% and -17.3%
same,inhibition,"[3]; cisplatin combo, at 5 µM",-20.4% and -41.2%
same,inhibition,[3]; [24],-25.9% and -12.4%
same,inhibition,[4]; at 0.5 µM,-30.2% (inactive) and -13.5% (inactive)
same,inhibition,[4]; [19],-20% and -25.7%
same,inhibition,[4]; [25],-51.6% and -12%
same,inhibition,[4]; [26],-19.1% and 0.402%
same,inhibition,[5]; at 0.5 µM,-30% (inactive) and 0.99% (inactive)
same,inhibition,[5]; [27],-21.5% and 1.42%
same,inhibition,[5]; [28],-17.1% and -19.7%
same,inhibition,[5]; [29],-35.4% and -2.87%
same,inhibition,[5]; [30],19.9% and 1.46%
same,inhibition,"[5]; single agent, at 5 µM",-33.7% and -0.677%
same,inhibition,[6]; at 0.5 µM,-90.2% (inactive) and -24% (inactive)
same,inhibition,[6]; [31],-110% and -20.4%
same,inhibition,[6]; [32],-83.6% and -21.7%
same,inhibition,[7]; at 0.5 µM,-17.4% (inactive) and -5.34% (inactive)
same,inhibition,[7]; [33],-11.2% and -7.19%
same,inhibition,[7]; [34],-20.1% and 0.566%
same,inhibition,[8]; at 0.5 µM,-10.9% (inactive) and -4.29% (inactive)
same,inhibition,[8]; [35],-7.43% and -5.9%
same,inhibition,[8]; [36],-31.6% and -3.68%
same,inhibition,[9]; at 0.5 µM,-20.7% (inactive) and -11.8% (inactive)
same,inhibition,[9]; [25],-25.8% and -7.04%
same,inhibition,[9]; [26],-6.14% and -2.99%
same,inhibition,[10]; at 0.5 µM,-30.9% (inactive) and -9.97% (inactive)
same,inhibition,[10]; [37],-13.1%
same,inhibition,[10]; [38],-3.22% and -1.12%
same,inhibition,[10]; [39],-59.9% and -6.82%
same,inhibition,[10]; [40],8% and 15.6%
same,inhibition,[11]; [41],-29.7% and 12%
same,inhibition,[11]; at 0.5 µM,-22.5% (inactive) and -3.56% (inactive)
same,inhibition,[11]; [42],-4.42% and 12.4%
same,inhibition,[12],2.29% (inactive) and 8.32% (inactive)
same,inhibition,[12]; [43],16.9% and 12.5%
same,inhibition,[12]; [44],-7.65% and 10.5%
same,inhibition,[13]; at 0.5 µM,-9.17% (inactive) and 0.933% (inactive)
same,inhibition,[13]; [45],-6.82% and -1.46%
same,inhibition,"[13]; cisplatin combination, at 5 µM",-105% and 25.2%
same,inhibition,[13]; [46],-19.8% and -24.1%
same,inhibition,"[13]; single agent, at 5 µM",-7.33% and 11.8%
same,inhibition,[14]; at 0.5 µM,2.62% (inactive) and -10.6% (inactive)
same,inhibition,"[14]; cisplatin combo, at 5 µM",-19.2% and 26.8%
same,inhibition,[14]; [47],-14.2% and 7.18%
same,inhibition,[14]; [25],9.23% and 6.5%
same,inhibition,"[14]; single agent, at 5 µM",5.68% and -6.78%
same,inhibition,[15]; at 0.5 µM,-28.2% (inactive) and -6.93% (inactive)
same,inhibition,[15]; [22],-50.8% and -4.55%
same,inhibition,[15]; [23],-18.7% and -8.13%
same,inhibition,"[15]; single agent, at 0.05 µM",-48.6% and -13.2%
same,inhibition,"[15]; single agent, at 5 µM",23.9% and 22.7%
COc1cccc2c1C(=O)c1c(O)c3c(c(O)c1C2=O)CC(O)(C(C)=O)CC3OC1CC(N)C(O)C(C)O1 (stereo unspecified),inhibition,[1]; [16],-31.5% (inactive)
same,inhibition,[1]; [17],15.7%
same,inhibition,[1]; [18],-20.1%
same,inhibition,[1]; [19],0.2%
same,inhibition,[1]; [20],-39.6%
same,inhibition,[1]; [21],121%
same,inhibition,"[2]; BGB combo, at 5 µM",99.8%
same,inhibition,[2]; at 0.5 µM,99.4% (active)
same,inhibition,"[2]; cisplatin combo, at 5 µM",99.9%
same,inhibition,[2]; [22],98.9%
same,inhibition,[2]; [23],99.7%
same,inhibition,"[2]; single agent, at 5 µM",99.9%
same,inhibition,"[3]; BGB IC20 combo, at 0.005 µM",97.7%
same,inhibition,"[3]; BGB IC40 combo, at 0.005 µM",98%
same,inhibition,"[3]; BGB IC40 combo, at 0.05 µM",102%
same,inhibition,[3]; at 0.5 µM,-13% (inactive)
same,inhibition,"[3]; cisplatin combo, at 0.05 µM",102%
same,inhibition,"[3]; cisplatin combo, at 0.5 µM",-18.7%
same,inhibition,"[3]; cisplatin combo, at 5 µM",7.68%
same,inhibition,[3]; [24],8.05%
same,inhibition,[4]; at 0.5 µM,101% (active)
same,inhibition,[4]; [19],85%
same,inhibition,[4]; [25],101%
same,inhibition,[4]; [26],104%
same,inhibition,[5]; at 0.5 µM,99.2% (active)
same,inhibition,[5]; [27],98.8%
same,inhibition,[5]; [28],99.9%
same,inhibition,[5]; [29],99.3%
same,inhibition,[5]; [30],100%
same,inhibition,"[5]; single agent, at 5 µM",99.9%
same,inhibition,[6]; at 0.5 µM,99.4% (active)
same,inhibition,[6]; [31],98.9%
same,inhibition,[6]; [32],99.6%
same,inhibition,[7]; at 0.5 µM,97.2% (active)
same,inhibition,[7]; [33],95.8%
same,inhibition,[7]; [34],97.5%
same,inhibition,[8]; at 0.5 µM,72.4% (inactive)
same,inhibition,[8]; [35],38.4%
same,inhibition,[8]; [36],35.7%
same,inhibition,[9]; at 0.5 µM,86.9% (active)
same,inhibition,[9]; [25],95.6%
same,inhibition,[9]; [26],112%
same,inhibition,[10]; at 0.5 µM,87.4% (active)
same,inhibition,[10]; [37],85.1%
same,inhibition,[10]; [38],89.2%
same,inhibition,[10]; [39],91.5%
same,inhibition,[10]; [40],95.1%
same,inhibition,[11]; [41],104%
same,inhibition,[11]; at 0.5 µM,80.6% (active)
same,inhibition,[11]; [42],98.3%
same,inhibition,[12],93.3% (active)
same,inhibition,[12]; [43],88.3%
same,inhibition,[12]; [44],93.9%
same,inhibition,[13]; at 0.5 µM,40.4% (inactive)
same,inhibition,[13]; [45],18.1%
same,inhibition,"[13]; cisplatin combination, at 5 µM",88%
same,inhibition,[13]; [46],-6.7%
same,inhibition,"[13]; single agent, at 5 µM",88.2%
same,inhibition,[14]; at 0.5 µM,79% (inactive)
same,inhibition,"[14]; cisplatin combo, at 5 µM",90.7%
same,inhibition,[14]; [47],13.9%
same,inhibition,[14]; [25],77.7%
same,inhibition,"[14]; single agent, at 5 µM",94.7%
same,inhibition,[15]; at 0.5 µM,99.5% (active)
same,inhibition,[15]; [22],99.1%
same,inhibition,[15]; [23],99.7%
same,inhibition,"[15]; single agent, at 0.05 µM",98.4%
same,inhibition,"[15]; single agent, at 5 µM",100%
